Experimental data reported in ChEMBL document CHEMBL1961873, “Compounds: GSK PKIS; Assays: Nanosyn kinase panel” (2012).

Legend:
[1] = target: T1, Tyrosine-protein kinase receptor TYRO3 (Homo sapiens) (UniProt Q06418); settings: at 1 µM
T1 sequence (whole entry): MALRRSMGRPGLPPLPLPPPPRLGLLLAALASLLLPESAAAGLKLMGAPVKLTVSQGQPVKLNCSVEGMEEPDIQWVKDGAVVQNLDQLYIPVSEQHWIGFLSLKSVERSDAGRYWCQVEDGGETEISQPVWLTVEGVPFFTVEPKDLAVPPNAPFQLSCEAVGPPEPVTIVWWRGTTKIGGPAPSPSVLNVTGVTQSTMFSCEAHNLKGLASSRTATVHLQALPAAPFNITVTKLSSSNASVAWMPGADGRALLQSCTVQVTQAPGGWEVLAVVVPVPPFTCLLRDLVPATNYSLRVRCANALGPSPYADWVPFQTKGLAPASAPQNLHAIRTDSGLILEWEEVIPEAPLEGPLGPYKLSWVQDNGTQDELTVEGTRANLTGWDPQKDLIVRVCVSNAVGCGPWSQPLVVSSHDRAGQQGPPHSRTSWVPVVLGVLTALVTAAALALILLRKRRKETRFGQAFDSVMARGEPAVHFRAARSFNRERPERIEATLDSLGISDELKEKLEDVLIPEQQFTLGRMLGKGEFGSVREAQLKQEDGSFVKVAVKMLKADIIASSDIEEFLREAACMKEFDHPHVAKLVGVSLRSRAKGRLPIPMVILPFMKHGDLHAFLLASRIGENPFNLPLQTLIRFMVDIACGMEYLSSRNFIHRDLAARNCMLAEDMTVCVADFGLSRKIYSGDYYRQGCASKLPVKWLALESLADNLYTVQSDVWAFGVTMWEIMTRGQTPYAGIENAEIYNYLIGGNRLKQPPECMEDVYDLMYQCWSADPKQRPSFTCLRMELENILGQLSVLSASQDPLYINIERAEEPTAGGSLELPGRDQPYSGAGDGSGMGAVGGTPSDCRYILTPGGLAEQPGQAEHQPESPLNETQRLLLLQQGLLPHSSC

[2] = target: Tyrosine-protein kinase Yes (Homo sapiens) (UniProt P07947); settings: at 0.1 µM
Sequence of Tyrosine-protein kinase Yes (Homo sapiens) (P07947 2-543 limits assumed): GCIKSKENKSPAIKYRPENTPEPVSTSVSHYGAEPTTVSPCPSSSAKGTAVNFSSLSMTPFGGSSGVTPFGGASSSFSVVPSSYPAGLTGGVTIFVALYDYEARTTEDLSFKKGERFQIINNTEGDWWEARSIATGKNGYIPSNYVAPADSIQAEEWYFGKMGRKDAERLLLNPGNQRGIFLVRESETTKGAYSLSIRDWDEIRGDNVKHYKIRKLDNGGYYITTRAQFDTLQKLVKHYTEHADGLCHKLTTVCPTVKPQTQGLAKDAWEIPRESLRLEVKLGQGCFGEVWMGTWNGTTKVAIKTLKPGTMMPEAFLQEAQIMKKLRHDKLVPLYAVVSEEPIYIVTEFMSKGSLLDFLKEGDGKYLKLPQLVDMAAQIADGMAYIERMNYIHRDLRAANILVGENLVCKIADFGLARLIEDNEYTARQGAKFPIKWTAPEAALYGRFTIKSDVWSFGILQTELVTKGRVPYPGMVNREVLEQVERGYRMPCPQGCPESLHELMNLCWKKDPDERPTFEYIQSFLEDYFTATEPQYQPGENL

[3] = target: Tyrosine-protein kinase Yes (Homo sapiens) (UniProt P07947); settings: at 1 µM
[4] = target: T2, Tyrosine-protein kinase ZAP-70 (Homo sapiens) (UniProt P43403); settings: at 0.1 µM
T2 sequence (whole entry): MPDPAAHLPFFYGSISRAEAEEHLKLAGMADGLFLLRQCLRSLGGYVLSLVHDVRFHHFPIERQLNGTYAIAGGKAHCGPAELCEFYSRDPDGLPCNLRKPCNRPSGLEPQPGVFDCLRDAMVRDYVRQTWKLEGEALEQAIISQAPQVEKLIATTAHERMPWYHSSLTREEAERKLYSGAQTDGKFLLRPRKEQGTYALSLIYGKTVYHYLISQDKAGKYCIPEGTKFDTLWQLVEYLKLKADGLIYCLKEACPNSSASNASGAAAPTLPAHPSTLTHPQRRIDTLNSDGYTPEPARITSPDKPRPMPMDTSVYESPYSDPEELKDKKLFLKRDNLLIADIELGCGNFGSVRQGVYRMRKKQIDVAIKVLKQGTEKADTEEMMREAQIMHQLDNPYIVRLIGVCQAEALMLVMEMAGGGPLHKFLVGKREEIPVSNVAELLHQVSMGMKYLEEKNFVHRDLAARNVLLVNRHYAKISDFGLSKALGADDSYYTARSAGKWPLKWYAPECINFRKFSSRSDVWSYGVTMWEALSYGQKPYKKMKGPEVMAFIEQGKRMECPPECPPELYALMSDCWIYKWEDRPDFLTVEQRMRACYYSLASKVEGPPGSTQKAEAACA

[5] = target: T2, Tyrosine-protein kinase ZAP-70 (Homo sapiens); settings: at 1 µM
[6] = target: Serine/threonine-protein kinase B-raf (Homo sapiens) (UniProt P15056); settings: at 0.1 µM
Sequence of Serine/threonine-protein kinase B-raf (Homo sapiens) (P15056 whole entry): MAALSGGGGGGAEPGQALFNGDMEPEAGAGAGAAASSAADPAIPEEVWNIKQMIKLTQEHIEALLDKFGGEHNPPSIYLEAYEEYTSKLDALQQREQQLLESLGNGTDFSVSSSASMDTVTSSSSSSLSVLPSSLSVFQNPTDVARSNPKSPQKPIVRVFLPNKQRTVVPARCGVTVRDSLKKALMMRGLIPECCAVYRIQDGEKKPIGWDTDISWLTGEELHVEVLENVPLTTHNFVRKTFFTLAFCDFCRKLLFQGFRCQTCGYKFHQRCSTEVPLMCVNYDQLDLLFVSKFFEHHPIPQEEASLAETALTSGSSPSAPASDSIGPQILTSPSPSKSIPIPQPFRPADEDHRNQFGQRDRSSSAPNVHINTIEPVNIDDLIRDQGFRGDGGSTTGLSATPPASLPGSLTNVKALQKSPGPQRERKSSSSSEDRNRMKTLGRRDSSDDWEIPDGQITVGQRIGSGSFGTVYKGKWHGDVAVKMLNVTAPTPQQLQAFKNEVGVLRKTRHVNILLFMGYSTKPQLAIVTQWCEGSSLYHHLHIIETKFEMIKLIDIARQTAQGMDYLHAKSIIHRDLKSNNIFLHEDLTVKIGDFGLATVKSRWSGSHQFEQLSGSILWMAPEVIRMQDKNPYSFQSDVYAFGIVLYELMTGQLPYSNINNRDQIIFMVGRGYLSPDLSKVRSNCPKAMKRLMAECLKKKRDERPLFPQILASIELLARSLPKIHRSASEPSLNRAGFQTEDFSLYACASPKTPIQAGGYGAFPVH

[7] = target: Serine/threonine-protein kinase B-raf (Homo sapiens) (UniProt P15056); settings: at 1 µM
[8] = system: Serine/threonine-protein kinase B-raf (Homo sapiens), P15056 [V600E]; settings: at 0.1 µM
Sequence of Serine/threonine-protein kinase B-raf (Homo sapiens), P15056 [V600E] (P15056 whole entry V600E): as the sequence (P15056 whole entry) above, with V600E counted along it

[9] = system: Serine/threonine-protein kinase B-raf (Homo sapiens), P15056 [V600E]; settings: at 1 µM
[10] = target: RAF proto-oncogene serine/threonine-protein kinase (Homo sapiens) (UniProt P04049); settings: at 0.1 µM
Sequence of RAF proto-oncogene serine/threonine-protein kinase (Homo sapiens) (P04049 whole entry): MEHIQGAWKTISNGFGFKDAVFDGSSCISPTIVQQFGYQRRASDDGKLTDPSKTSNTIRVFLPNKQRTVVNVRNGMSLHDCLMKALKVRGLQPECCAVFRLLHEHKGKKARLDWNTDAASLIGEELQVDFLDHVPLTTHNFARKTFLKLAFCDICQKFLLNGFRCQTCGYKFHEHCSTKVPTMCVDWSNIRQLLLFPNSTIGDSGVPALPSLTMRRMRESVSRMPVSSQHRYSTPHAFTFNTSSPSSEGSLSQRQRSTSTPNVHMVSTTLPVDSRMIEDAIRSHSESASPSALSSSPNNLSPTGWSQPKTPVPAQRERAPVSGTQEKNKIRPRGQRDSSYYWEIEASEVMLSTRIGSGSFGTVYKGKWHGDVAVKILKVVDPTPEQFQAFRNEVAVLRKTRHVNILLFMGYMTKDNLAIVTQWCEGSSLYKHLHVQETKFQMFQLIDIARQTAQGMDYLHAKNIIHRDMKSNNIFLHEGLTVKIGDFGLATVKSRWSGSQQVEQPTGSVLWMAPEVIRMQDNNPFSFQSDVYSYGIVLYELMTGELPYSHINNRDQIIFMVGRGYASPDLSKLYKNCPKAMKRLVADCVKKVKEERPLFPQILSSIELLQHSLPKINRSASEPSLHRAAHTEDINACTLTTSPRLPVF

[11] = target: RAF proto-oncogene serine/threonine-protein kinase (Homo sapiens) (UniProt P04049); settings: at 1 µM
[12] = target: T3, Interleukin-1 receptor-associated kinase 4 (Homo sapiens) (UniProt Q9NWZ3); settings: at 0.1 µM
T3 sequence (whole entry): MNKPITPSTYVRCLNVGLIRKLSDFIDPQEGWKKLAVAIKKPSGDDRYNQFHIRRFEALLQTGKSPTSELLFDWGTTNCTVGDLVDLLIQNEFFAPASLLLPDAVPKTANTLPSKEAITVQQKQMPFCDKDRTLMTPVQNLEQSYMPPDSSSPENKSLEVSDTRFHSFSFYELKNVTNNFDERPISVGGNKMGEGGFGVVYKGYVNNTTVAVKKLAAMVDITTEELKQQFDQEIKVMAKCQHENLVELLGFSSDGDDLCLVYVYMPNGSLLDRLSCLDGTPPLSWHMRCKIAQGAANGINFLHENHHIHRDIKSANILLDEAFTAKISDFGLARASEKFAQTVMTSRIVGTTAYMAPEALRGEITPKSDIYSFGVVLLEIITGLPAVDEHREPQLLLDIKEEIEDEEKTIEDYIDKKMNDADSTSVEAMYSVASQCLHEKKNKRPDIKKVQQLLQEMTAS

[13] = target: T3, Interleukin-1 receptor-associated kinase 4 (Homo sapiens); settings: at 1 µM
[14] = target: Leucine-rich repeat serine/threonine-protein kinase 2 (Homo sapiens) (UniProt Q5S007); settings: at 0.1 µM
Sequence of Leucine-rich repeat serine/threonine-protein kinase 2 (Homo sapiens) (Q5S007 whole entry): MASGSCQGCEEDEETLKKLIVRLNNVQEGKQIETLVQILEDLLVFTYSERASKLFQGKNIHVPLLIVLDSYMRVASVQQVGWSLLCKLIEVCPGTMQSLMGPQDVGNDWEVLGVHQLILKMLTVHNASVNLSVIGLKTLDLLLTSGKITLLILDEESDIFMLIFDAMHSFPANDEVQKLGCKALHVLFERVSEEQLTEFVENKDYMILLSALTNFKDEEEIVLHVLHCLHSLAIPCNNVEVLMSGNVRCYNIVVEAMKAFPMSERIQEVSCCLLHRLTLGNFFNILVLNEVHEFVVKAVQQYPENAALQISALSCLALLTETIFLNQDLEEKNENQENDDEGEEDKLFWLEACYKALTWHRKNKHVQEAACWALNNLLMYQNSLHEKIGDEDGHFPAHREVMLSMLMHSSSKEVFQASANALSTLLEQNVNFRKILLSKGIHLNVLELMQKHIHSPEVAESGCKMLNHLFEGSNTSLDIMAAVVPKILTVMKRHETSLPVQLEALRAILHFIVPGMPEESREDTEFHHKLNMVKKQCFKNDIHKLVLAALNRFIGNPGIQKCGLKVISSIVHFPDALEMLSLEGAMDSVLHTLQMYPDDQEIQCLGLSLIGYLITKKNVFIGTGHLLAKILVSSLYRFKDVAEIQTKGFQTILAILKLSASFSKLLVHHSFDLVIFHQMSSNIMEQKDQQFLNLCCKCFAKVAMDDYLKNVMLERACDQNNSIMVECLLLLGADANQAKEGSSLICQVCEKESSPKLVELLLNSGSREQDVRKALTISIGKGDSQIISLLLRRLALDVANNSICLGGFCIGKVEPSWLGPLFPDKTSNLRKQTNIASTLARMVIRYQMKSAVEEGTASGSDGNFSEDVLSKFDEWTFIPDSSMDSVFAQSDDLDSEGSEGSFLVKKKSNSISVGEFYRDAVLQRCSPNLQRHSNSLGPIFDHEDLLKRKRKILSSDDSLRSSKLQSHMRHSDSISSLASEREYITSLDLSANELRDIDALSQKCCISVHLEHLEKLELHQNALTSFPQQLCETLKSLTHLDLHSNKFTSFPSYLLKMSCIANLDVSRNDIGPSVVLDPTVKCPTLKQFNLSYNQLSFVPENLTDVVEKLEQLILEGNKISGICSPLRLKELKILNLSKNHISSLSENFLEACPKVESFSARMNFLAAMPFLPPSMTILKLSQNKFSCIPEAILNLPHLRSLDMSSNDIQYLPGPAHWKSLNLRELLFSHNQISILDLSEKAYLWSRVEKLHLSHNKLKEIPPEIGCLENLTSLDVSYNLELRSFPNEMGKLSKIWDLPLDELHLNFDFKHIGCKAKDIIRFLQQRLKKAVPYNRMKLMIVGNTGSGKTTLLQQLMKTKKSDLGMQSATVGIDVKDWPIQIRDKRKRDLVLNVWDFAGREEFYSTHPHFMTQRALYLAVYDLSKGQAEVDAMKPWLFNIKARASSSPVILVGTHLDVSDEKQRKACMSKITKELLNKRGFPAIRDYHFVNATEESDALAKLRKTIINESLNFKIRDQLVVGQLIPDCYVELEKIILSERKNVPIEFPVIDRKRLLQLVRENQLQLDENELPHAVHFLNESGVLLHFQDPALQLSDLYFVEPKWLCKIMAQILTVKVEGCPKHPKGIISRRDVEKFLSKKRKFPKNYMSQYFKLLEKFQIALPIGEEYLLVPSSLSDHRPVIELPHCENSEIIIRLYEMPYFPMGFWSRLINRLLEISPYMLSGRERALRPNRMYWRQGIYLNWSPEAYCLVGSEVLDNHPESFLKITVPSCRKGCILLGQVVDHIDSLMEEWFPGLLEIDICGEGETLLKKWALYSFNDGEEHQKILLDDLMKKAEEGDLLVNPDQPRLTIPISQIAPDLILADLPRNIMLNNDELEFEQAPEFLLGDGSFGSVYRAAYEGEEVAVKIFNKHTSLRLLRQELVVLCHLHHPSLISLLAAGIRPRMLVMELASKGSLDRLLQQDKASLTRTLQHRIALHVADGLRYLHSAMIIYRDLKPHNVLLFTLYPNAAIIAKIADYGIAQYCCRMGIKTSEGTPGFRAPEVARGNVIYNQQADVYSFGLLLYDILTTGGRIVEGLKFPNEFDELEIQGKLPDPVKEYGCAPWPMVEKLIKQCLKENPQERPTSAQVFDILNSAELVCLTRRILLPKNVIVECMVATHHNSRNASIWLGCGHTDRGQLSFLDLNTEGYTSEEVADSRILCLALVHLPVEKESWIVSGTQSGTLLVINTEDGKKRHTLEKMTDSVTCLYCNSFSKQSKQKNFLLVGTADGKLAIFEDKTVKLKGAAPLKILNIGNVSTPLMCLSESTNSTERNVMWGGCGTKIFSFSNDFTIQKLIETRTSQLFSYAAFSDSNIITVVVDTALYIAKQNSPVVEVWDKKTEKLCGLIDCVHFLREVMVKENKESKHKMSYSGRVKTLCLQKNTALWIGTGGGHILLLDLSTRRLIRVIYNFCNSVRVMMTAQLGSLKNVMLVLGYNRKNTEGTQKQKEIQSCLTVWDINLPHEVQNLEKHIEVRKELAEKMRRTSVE

[15] = target: Leucine-rich repeat serine/threonine-protein kinase 2 (Homo sapiens) (UniProt Q5S007); settings: at 1 µM
[16] = system: Leucine-rich repeat serine/threonine-protein kinase 2 (Homo sapiens), Q5S007 [G2019S]; settings: at 0.1 µM
Sequence of Leucine-rich repeat serine/threonine-protein kinase 2 (Homo sapiens), Q5S007 [G2019S] (Q5S007 whole entry G2019S): as the sequence (Q5S007 whole entry) above, with G2019S counted along it

[17] = system: Leucine-rich repeat serine/threonine-protein kinase 2 (Homo sapiens), Q5S007 [G2019S]; settings: at 1 µM

Row | SMILES | inhibition [1] [%] | inhibition [2] [%] | inhibition [3] [%] | inhibition [4] [%] | inhibition [5] [%] | inhibition [6] [%] | inhibition [7] [%] | inhibition [8] [%] | inhibition [9] [%] | inhibition [10] [%] | inhibition [11] [%] | inhibition [12] [%] | inhibition [13] [%] | inhibition [14] [%] | inhibition [15] [%] | inhibition [16] [%] | inhibition [17] [%]
1 | Cc1cc(-c2ccccn2)cc(C)c1/C=C/c1cncc(-c2nn[nH]n2)c1 | 0.93 | 1.13 | 11.4 | 3.62 | -2.29 | 5.62 | 12.4 | 4.7 | 5.23 | 1.48 | 0.84 | 1.97 | 2.42 | 1.5 | 10.7 | 3.32 | 8.55
2 | Cc1ccc(C(=O)NC2CC2)cc1-c1ccc2[nH]ncc2c1 | -0.85 | -1.92 | -0.56 | -3.94 | -1.58 | -6.03 | -6.48 | -3.87 | -3.07 | -2.17 | -2.56 | -1.84 | -0.57 | -0.67 | 2.87 | 1.11 | 4.33
3 | CS(=O)(=O)CCNCc1nc(-c2ccc3ncnc(Nc4ccc(OCc5cccc(C(F)(F)F)c5)cc4)c3c2)cs1 | 1.66 | 1.94 | 3.56 | 1.5 | 0.78 | 1.81 | 2.12 | 2.15 | -0.18 | 0.97 | -1.38 | 0.78 | 1.16 | 1.09 | 6.41 | 3.12 | 5.01
4 | CN(C)C(=O)O[C@H]1CN[C@H](C#Cc2cc3ncnc(Nc4ccc(OCc5cccc(F)c5)c(Cl)c4)c3s2)C1 | 2.13 | 1.37 | 3.86 | 0.97 | 3.33 | 3.09 | 6.19 | 3.55 | 5.77 | 3.11 | 5.68 | -3.18 | 1.16 | 1.64 | 2.05 | 4.13 | 6.83
5 | COc1cccc(-n2nc(C)c3c(N/N=C(\C)c4ccncc4)ncnc32)c1 | 2.25 | 1.18 | 0.82 | 0.82 | 2.35 | 0.14 | -1.61 | 0.28 | -0.78 | -2.44 | -2.83 | -0.08 | 0.93 | 2.29 | 4.69 | 2.88 | 4.64
6 | CS(=O)(=O)Nc1cccc(-c2ccc3c(NC(=O)C4CC4)n[nH]c3c2)c1 | 17.9 | 2.95 | 2.86 | 1.35 | 1.3 | 1.25 | 2.51 | 1.61 | 2.94 | 8.26 | 16.5 | 4.95 | 0.25 | 1.1 | 5.23 | 2.67 | 5.19
7 | CC(C)c1ccc(Nc2nccc(-c3cnn4ncccc34)n2)cc1 | 4.27 | 3.25 | 6.98 | 1.01 | 6.84 | 4.59 | 13.7 | 5.11 | 11.6 | 0.59 | 2.26 | -2.06 | 1.84 | 9.89 | 17.9 | 11.6 | 44.5
8 | NC(=O)c1sc(-n2cnc3ccccc32)cc1OCc1ccccc1Br | 1.89 | 2.41 | 7.85 | -2.78 | -2.62 | 5.54 | 6.15 | 4.91 | 3.77 | 3.4 | -0.55 | 1.39 | 2.57 | 1.66 | 10.8 | 4.94 | 19.3
9 | ON=C1CCc2cc(-c3nc(C4CCNCC4)[nH]c3-c3ccncc3)ccc21 | 1.37 | -1.71 | 0.86 | 1.57 | 1.96 |  |  |  |  | -7.53 | 10.2 | 4 | -0.27 | 1.51 | 2.68 | 0.74 | 4.07
10 | c1ccc(Nc2ncc(-c3ccccc3)o2)cc1 | 6.84 | 2.4 | 6.64 | -1.32 | 1.41 | 5.93 | 7.7 | 5.02 | 4.39 | 2.39 | 0.56 | 2.02 | 2.65 | 1.16 | 4.27 | 3.18 | 8.98
11 | Cc1ccc2c(c1)/C(=N/Nc1ccc(S(N)(=O)=O)cc1)C(=O)N2 | 0.35 | -0.04 | 5.49 | 1.31 | 1.47 | 0.51 | 3.31 | 0.4 | 3.37 | 0.26 |  | 2.09 | -0.03 | 6.44 | 13.1 | 9.36 | 46.2
12 | CN(C)C(=O)O[C@@H]1CN[C@@H](C#Cc2cc3ncnc(Nc4ccc(OCc5cccc(F)c5)c(Cl)c4)c3s2)C1 | -0.16 | 3.49 | 5.24 | 0.96 | 2.42 | 0.07 | 3.2 | 0.85 | 3.23 | -2.83 |  | 2.83 | 0.5 | 0.07 | 0.34 | 1.22 | 4.14
13 | NS(=O)(=O)c1cccc(Nc2cc(-c3ccc(F)cc3)n[nH]2)c1 | 19.7 | 2.67 | 12.1 | 1.39 | 2.54 | 5.14 | 4.96 | 3.81 | 5.31 | 0.49 | -8.3 | -1.86 | 1.25 | 4.6 | 10.5 | 5.16 | 12.2
14 | COc1ccc2ncnc(Nc3ccc(OCc4ccccc4)cc3)c2c1 | 3.15 | 5.76 | 22.9 | 1.97 | 1.84 | 3.6 | 2.93 | 3.51 | 2.24 | -0.56 |  | 3.13 | 0.86 | 1.61 | 4.95 | 2.19 | 13.1
15 | CC(C)c1ccc2c(c1)NC(=O)/C2=N/Nc1ccc(S(N)(=O)=O)cc1 | 2.75 | 2.45 | 9.19 | -0.31 | 1.5 | -0.82 | -1.25 | 0.24 | -0.56 | -2.32 | -0.41 | 0.36 | 0.49 | -0.37 | 9.75 | 2.27 | 11.5
